These results are taken from PMC7819943, “Rice protein-binding microarrays: a tool to detect cis-acting elements near promoter regions in rice”.

Whole data set: some 35,000 sequences, median “fluorescence intensity (a.u.)” near 10,000, cut for the highest 2% near 52,000. What follows is part of a selection rich in the highest values, with near analogues and random picks from the rest.

This assay addresses T1, OsWOX13 (Oryza sativa, UniProt Q5QMM3 1-267).
T1 sequence: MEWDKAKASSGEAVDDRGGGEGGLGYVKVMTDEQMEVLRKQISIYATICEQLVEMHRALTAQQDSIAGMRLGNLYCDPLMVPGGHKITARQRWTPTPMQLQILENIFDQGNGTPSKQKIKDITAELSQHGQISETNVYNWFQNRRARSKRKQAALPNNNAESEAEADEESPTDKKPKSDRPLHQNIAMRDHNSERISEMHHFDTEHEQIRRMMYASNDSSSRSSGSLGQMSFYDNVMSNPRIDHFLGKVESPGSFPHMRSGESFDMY
As to the kind of experiment: protein-binding microarray (RPBM); PBS, 2% BSA, 51.3 ng/ul salmon testes DNA, 50 uM zinc acetate, 200 nM TF, 25 C, 1 h; high values mean tight binding. Conditions: protein: recombinant; tags: N-terminal polyhistidine and DsRed monomer fusion (pET32a); label: CyDye5-dUTP incorporated in the synthesized complementary strand; 3' TTTTT single-stranded linker to array surface; dsDNA, one strand shown. The essentials:
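An Axon 4000B scanner gave the binding signal as per-feature fluorescence intensity in arbitrary units. This followed washing of a custom Agilent array that had been incubated for 1 h at 25 °C with 200 nM protein in PBS, 2% BSA, salmon testes DNA and 50 µM zinc acetate. The proteins were transcription factors fused at the N-terminus to polyhistidine and DsRed, expressed in E. coli BL21-CodonPlus and purified on Ni–NTA.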
Regarding “TGGTAATTTTATGATTAAATTGACACTAACAAACTTATAGCGGAGTCACCTAGTGCAG”, the binding signal was 57200 fluorescence intensity (a.u.). Take “CAAGAAATGACTTAATTAGAAAACCTCTTTGGAGCACCCACGGAGTCACCTAGTGCAG”: the binding signal is 11000 fluorescence intensity (a.u.). For “TTAATGACTATTTAGTTGACATGTAAGAAACAGGGGATTTCGGAGTCACCTAGTGCAG”, the binding signal was 3450 fluorescence intensity (a.u.).

With “GGTTGATTGTGAAGTTAATTATTTAACATCTCAATTATAACGGAGTCACCTAGTGCAG”, the binding signal is 32800 fluorescence intensity (a.u.). For “TGTCACATCACATCGATCATTGATTTCACTTTGATTCCTCCGGAGTCACCTAGTGCAG”, the binding signal was 5220 fluorescence intensity (a.u.). On to “TTTGGGATTATTATAATCTAGATTATTGAGTCATATTACTCGGAGTCACCTAGTGCAG”, for which the binding signal is 10300 fluorescence intensity (a.u.).

As to “GTTCATGCAATAACGTTAATTTGGGACTAGATTAGTATCCCGGAGTCACCTAGTGCAG”, the binding signal is 7620 fluorescence intensity (a.u.).

As to “GGTCCTAATTGACAAATCCACAGAAGTAGTACTCCAGGAGCGGAGTCACCTAGTGCAG”, the binding signal is 53000 fluorescence intensity (a.u.). “GAACGGAGGATGCTGAGCTCTCTTATGAGGTCTATTTTCCCGGAGTCACCTAGTGCAG”: the binding signal was 65100 fluorescence intensity (a.u.). For the sequence “TGGGATAATTAACTCGTAATGATCCCCAAATGCGTGCGTACGGAGTCACCTAGTGCAG”, the binding signal was 28300 fluorescence intensity (a.u.). With “TCAGATTAGTTGACTAGCAAGCTACTCCTAGTACAGGTTACGGAGTCACCTAGTGCAG” the figure was 6290 fluorescence intensity (a.u.).

Take “CTTGTCAATCTACAGAGAGTCCACGAGTTAGTAGTATGTGCGGAGTCACCTAGTGCAG”: the binding signal is 8690 fluorescence intensity (a.u.). Turning to “TGCCCCAATGATTTTGTACCACAGACCAGCTCAAGTTGCCCGGAGTCACCTAGTGCAG”, the binding signal was 4400 fluorescence intensity (a.u.).

Consider “AATTAATTAATTAGCAATGCAGCATCGTCGATCATTGACCCGGAGTCACCTAGTGCAG”, for which the binding signal is 62500 fluorescence intensity (a.u.). Take “GATTAATTAGATTTAATAAATTCATCTCGCAGTTTACAGGCGGAGTCACCTAGTGCAG”: the binding signal was 62200 fluorescence intensity (a.u.).

As for “CAAAACTGTCATTTTGTATGATTTCTCTCTCATCAATTGGCGGAGTCACCTAGTGCAG”, the binding signal is 17500 fluorescence intensity (a.u.). Consider “GCATTTGCTAATGATGGATTAATTAGGCTTAATAGATTCGCGGAGTCACCTAGTGCAG”, for which the binding signal was 11800 fluorescence intensity (a.u.).

As to “TTAAATTTTCTATATAAATCTATTCAAATCTGCATAAATGCGGAGTCACCTAGTGCAG”, the binding signal was 3870 fluorescence intensity (a.u.).

“CAATCATTGATTGTTACTTTGTTAGTAATTGGTTAGTATACGGAGTCACCTAGTGCAG”: the binding signal is 30100 fluorescence intensity (a.u.).

Take “CTTAATTACTATTCCCTCCGTCATACAATATAAGAGATTTCGGAGTCACCTAGTGCAG”: the binding signal is 22500 fluorescence intensity (a.u.). On to “CTATCTCATTGCTTAATTGGTCATATAATTGGGCTGAGTGCGGAGTCACCTAGTGCAG”, for which the binding signal was 16900 fluorescence intensity (a.u.). With “ACTAATTAGACTTAAAAGATTTGTCTCATGATTTACTCCCCGGAGTCACCTAGTGCAG” the figure was 56300 fluorescence intensity (a.u.); with “ATTTTGACTGATGTGACGTTTGCGTGGCTGGTTTGATTAGCGGAGTCACCTAGTGCAG”, 28900 fluorescence intensity (a.u.).

For “CTAATTATAAACCTTAATCAGCTAAAATCCTAACCCATCACGGAGTCACCTAGTGCAG”, the binding signal is 3290 fluorescence intensity (a.u.). Take “AACGTATTTGGCCCAATTAAGTATATACATATGTAATGCGCGGAGTCACCTAGTGCAG”: the binding signal is 3420 fluorescence intensity (a.u.).

As to “TACAATCTGATTAATTAATTAGCACGGAAAATAATGTCAACGGAGTCACCTAGTGCAG”, the binding signal was 59200 fluorescence intensity (a.u.). With “GAGAACTCTAATGAATTAGATTATATTCATGCTTGTTGATCGGAGTCACCTAGTGCAG”, the binding signal was 5820 fluorescence intensity (a.u.). For the sequence “TGCTAATGATGGATTAATTAGGCTTAATAAATTCGTCTCGCGGAGTCACCTAGTGCAG”, the binding signal is 54700 fluorescence intensity (a.u.). On to “TCCAATTTACTAATTACCACTTTATACGTACAATTATTGACGGAGTCACCTAGTGCAG”, for which the binding signal is 23500 fluorescence intensity (a.u.). As for “ATCTGATTGATACAGTACTTATTCACTGGAGTAGTATTTCCGGAGTCACCTAGTGCAG”, the binding signal was 40800 fluorescence intensity (a.u.). For “TACATGATGGGAAAATAGACTTTTGCAGCAGAGATTGAATCGGAGTCACCTAGTGCAG”, the binding signal was 10200 fluorescence intensity (a.u.). As for “CAAAGATTTCACTGTTTAATCTAATCTTGTGGATTTTATGCGGAGTCACCTAGTGCAG”, the binding signal was 3590 fluorescence intensity (a.u.). For the sequence “AAAATCACTGGATTAATTGATTGCGTCGTACTATCATTGCCGGAGTCACCTAGTGCAG”, the binding signal is 64600 fluorescence intensity (a.u.). For the sequence “GTGTAATTTTGTTAGGAAATTTGGGTTTGAATCAGTGGAACGGAGTCACCTAGTGCAG”, the binding signal was 12500 fluorescence intensity (a.u.). As to “CTAAATTGATTATACATGATTTAGAGTTAGTAGTTAGCTACGGAGTCACCTAGTGCAG”, the binding signal was 59600 fluorescence intensity (a.u.).

As for “TATGCAGTTTTACAATAATTTAATTAAAGTACAGTTTTGTCGGAGTCACCTAGTGCAG”, the binding signal is 5420 fluorescence intensity (a.u.). In the case of “ATCCTTATTAATTTAATTTAACAAAGTCAACTTGATTTCCCGGAGTCACCTAGTGCAG” it was 23100 fluorescence intensity (a.u.). Consider “TAGATAGATTTAGTTTTGATAATGGATAGAGATATTGCCCCGGAGTCACCTAGTGCAG”, for which the binding signal was 11600 fluorescence intensity (a.u.). With “GATTAATTTACTAGACGAATCTTTTAAGCCTAATTACTCCCGGAGTCACCTAGTGCAG” the figure was 36100 fluorescence intensity (a.u.); with “GCAATAATTAATAAGGCTCTAGGATAATTCAAATGGTTTTCGGAGTCACCTAGTGCAG”, 9520 fluorescence intensity (a.u.); with “ACAATTGATAGATTTGTCTGTTGCTTTGCTTTGATTCCTCCGGAGTCACCTAGTGCAG”, 43800 fluorescence intensity (a.u.). Consider “AGTTAGTGATTATATGATTAATCTATGGTCCAAATTATCTCGGAGTCACCTAGTGCAG”, for which the binding signal was 23900 fluorescence intensity (a.u.). In the case of “CCAAATTACAACAAATATAATTTTACTTAATCCAAAGTAACGGAGTCACCTAGTGCAG” it was 8310 fluorescence intensity (a.u.).
